A selection: hits, their analogues and other compounds. The true share with any hit is near 7.3%.
HCMV antiviral – human cytomegalovirus inhibition | activity change, negative = inhibition, % at 57.5 µM | AID 1259415 | hit rate 4.5% among 410,000 | HFF cells, HCMV-luciferase reporter, 72 h; active compounds read low; in the data active = activity change below about -60%; inconclusive = no clear call, values can overlap the other calls; inactive = above about -39%
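HFF cells seeded 16 h at 37C, treated with compounds, infected with luciferase-reporter HCMV at MOI 1 PFU/cell; luciferase read at 72 h post infection, normalized to buffer-only and Salinomycin controls.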
VACV mCherry inh – inhibitors of vaccinia virus infection (mCherry reporter signal) | hit rate 0.63% among 310,000 | Vaccinia virus mCherry reporter infection, fluorescence | Potency, µM (series often up to 36.5 µM), actives largely listed as inhibitors; calls by dose curve; tested in A549 cells; note: nearly all actives have a fitted effect of over 35% in size
VACV Venus inh – inhibitors of vaccinia virus (Venus reporter). Vaccinia virus Venus reporter expression, fluorescence. Potency, µM (series often up to 36.5 µM), usual class: inhibitors. hit rate 0.46% among 330,000; calls by dose curve; tested in A549 cells; note: nearly all actives have a fitted effect of over 30% in size
HCV inh – blocks hepatitis C virus; Huh7.5.1 HCVcc-Cre infection, luciferase reporter, 44 h; Potency, µM (doses to about 41.8 µM), most hits filed as inhibitors; hit rate 3.4% among 340,000
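1,000 cells/well; 4 h culture; + compound; + HCVcc-Cre (~0.5 moi); 44 h; luciferase substrate, RT 15 min; read 15 sec.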
FMDV antiviral – blocks foot and mouth disease virus | FMDV antiviral cell-based qHTS | hit rate 1.2% among 410,000 | Potency, µM (highest dose often 57.9 µM), most hits filed as inhibitors; calls by dose curve; tested in HEK293T cells; note: read-out not given here; nearly all actives have a fitted effect of over 45% in size
HCV inh confirm – HCV inhibition, cherry-pick confirmation; Potency, µM (top dose mostly 41.8 µM), actives largely listed as inhibitors; HCVcc-Cre infectious virus cell assay, luciferase, inhibition; shares compounds with HCV inh; hit rate 78% among 640; note: nearly all actives have a fitted effect of over 80% in size
HCV host tox – counter-screen for HCV inhibitors: host cell cytotoxicity; Potency, µM (titrated, usually from 41.8 µM), most hits filed as inhibitors; HCV host cell line cytotoxicity counterscreen; AID 720576; shares compounds with HCV inh; hit rate 22% among 640;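 note: 44 h compound exposure; nearly all actives have a fitted effect of over 55% in size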
Hits are given with their value; - = inactive; ? = inconclusive; . = no result shown; ! = not active in a repeat; [ ] = remark or other dose. Unless noted, calls come from the whole dose curve; as a rule, active = well fitted curve in the direction sought with a large enough effect; inconclusive = small, poorly fitted or top-dose-only effect, or another doubt; inactive = no such curve, though single readings can be large; an effect the other way counts as inactive or inconclusive.

SMILES	HCMV antiviral	VACV mCherry inh	VACV Venus inh	HCV inh	FMDV antiviral	HCV inh confirm	HCV host tox
CN(C)CCC(=O)C(Cc1ccccc1)c1ccccc1 (stereo unspecified)	-	-	?	-	?	.	.
C#C[C@]1(O)CCC2C3CCC4=Cc5oncc5C[C@@]4(C)C3CC[C@@]21C (stereo partly specified)	.	-	-	.	?	.	.
COC(=O)c1sccc1S(=O)(=O)N1CCN(c2cccc(C)c2)C(C)C1 (stereo unspecified)	-	-	-	.	-	.	.
CCN(CC)CCNC(=S)Nc1ccc2nc(N3CCCC3)cc(C)c2c1	-	.	.	2µM	-	7µM	-
Cn1cc(CNCc2ccc(OC(F)(F)F)cc2)c(-c2ccc3c(c2)OCCO3)n1	-81	.	.	1µM	?	1µM	5µM
COc1ccc(C2CC(=O)C3=C(C2)Nc2ncnn2C3c2ccccc2C)c(OC)c1 (stereo unspecified)	-	.	.	3.5µM	?	7µM	-
CSc1ccc(NC(=O)Nc2cccn(Cc3ccccc3F)c2=O)cc1	-81	?	?	3.5µM	-	8.9µM	-
CCNc1nc2c(c(=O)n(C)c(=O)n2C)n1Cc1ccc(F)cc1	-	-	-	.	?	.	.
CCCCNC(=O)CSc1nc2cc3c(cc2c(=O)n1Cc1ccc(C(=O)NCCc2ccc(OC)c(OC)c2)cc1)OCO3	-	-	-	.	-	.	.
CCOc1ccc(S(=O)(=O)Nc2cccc(C(=O)N3CCN(c4ccccc4O)CC3)c2)cc1	-	-	-	-	-	.	.
COC(=O)[C@@H]1[C@@H](CO)[C@@H]2Cn3c(cccc3=O)[C@H]1N2C	-	.	.	.	.	.	.
O=c1cc2c(nn1Cc1ccc(F)cc1)-c1ccccc1CC2	?	.	.	-	-	.	.
CCN1CCN(c2cc(C)c3cc(NC(=O)c4cc(OC)cc(OC)c4)ccc3n2)CC1	-90!	-	-	2.2µM	-	25µM	22µM
CN1CCN(S(=O)(=O)c2ccc(N(C)Cc3ccc(C(F)(F)F)cc3)c([N+](=O)[O-])c2)CC1	?	-	?	3.2µM	?	14µM	28µM
C#CCOCCOCCOCCNc1nc(N2CCOCC2)nc(N2CCN(C(=O)CCCCCCCCCCNC(=O)[C@@H](CCSC)n3cc(CCO)nn3)CC2)n1	-	-	-	-	-	.	.
O=C(Nc1ccccc1)C1CC(=O)N(C2CCCCC2)C1 (stereo unspecified)	-	.	-	-	-	.	.
CCN(CCCNC(=O)c1ccc(Sc2ccc(Cl)cc2)c(NC(C)=O)c1)c1cccc(C)c1	-	-	-	.	-	.	.
Cn1cc(CCNC(=O)N2CCOC2=O)c2ccccc21	-	.	.	.	.	.	.
Cc1nc(N)nc(N)c1CCCc1ccc(Cl)c(Cl)c1	-87	-	-	4µM	-	7µM	?
CCOC(=O)COc1cc(=O)n(CC)c2ccccc12	-	-	-	?	-	.	.
O=C(Nc1ccc([N+](=O)[O-])cc1)/C(=C/c1cccc([N+](=O)[O-])c1)NC(=O)C1CCCCC1	-	-	-	?	.	22µM	-
COC(=O)c1cc(-n2cccc2)ccc1N1CCOCC1	-	-	-	-	-	.	.
COC(=O)c1ccc(/C=N/NC(=O)c2ccc3nc[nH]c3c2)cc1	?	.	.	-	-	.	.
O=c1c2ccccc2nc2n1CCN2Cc1ccc(Cl)cc1	-88	-	?	?	.	6.3µM	?
CC1Cc2cc(S(=O)(=O)N3CCN(c4cccc(Cl)c4)CC3)ccc2N1C(=O)C1CC1 (stereo unspecified)	-	-	-	?	-	.	.
SMILES	HCMV antiviral	VACV mCherry inh	VACV Venus inh	HCV inh	FMDV antiviral	HCV inh confirm	HCV host tox
CN1CCc2c(sc(NC(=O)c3ccc([N+](=O)[O-])o3)c2C(N)=O)C1	-104	?	2.2µM	4µM	-	14µM	?
CCc1ccc(CNC(=O)c2cccc(-n3cnc4cccnc43)c2C)cc1	?	-	-	.	-	.	.
Cc1nc2ccccc2n1Cc1ccc(Br)cc1	?	-	-	2.5µM	?	2µM	2µM
Nc1nc(CCl)nc(N(c2ccccc2)c2ccccc2)n1	-98	?	-	0.56µM	32µM	1µM	-
Cc1ccc(-c2ccnc(-n3ncc(C(=O)NCCN4CCOCC4)c3C3CC3)n2)o1	.	-	-	.	-	.	.
CCCOc1ccc(/C=N/Nc2cccc([N+](=O)[O-])c2)c(O)c1	?	?	?	?	-	28µM	-
COc1cc(OC)c(NC(=O)N2CCc3cc(S(=O)(=O)N4CCC(C)CC4)ccc32)cc1Cl	?	-	-	.	-	.	.
COc1ccc(S(=O)(=O)n2ccc(-c3ccc(OCCN(C)c4ccccn4)cc3)n2)cc1	?	.	.	6.3µM	-	7µM	?
COc1ccc(Nc2nc(NC(C)(C)C)nc(N3CCOCC3)n2)c(OC)c1	-61	.	.	7.1µM	-	7µM	-
O=C(/C=C\c1ccc2c(c1)OCO2)Nc1c2c(nn1-c1ccc(Cl)cc1)CSC2	-	-	-	?	-	13µM	-
CN1CCN(c2ccc([N+](=O)[O-])c3no[n+]([O-])c23)CC1	-98	?	?	2.2µM	5µM	22µM	22µM
Cc1cc(Cl)c2oc(C(=O)N3CCN(C(=O)c4ccco4)CC3)c(C)c2c1	-	.	.	?	-	?	-
COc1ccc2ccc3ccc(OC)c(OC(C)=O)c3c2c1	-	?	-	?	-	25µM	-
S=C(NCc1ccccc1)Nc1cccc2cnccc12	-87	-	-	2µM	?	7µM	10µM
COc1ccc([C@@H]2CC(=O)c3c(O)cc(O)cc3O2)cc1O	-	-	-	-	-	.	.
COC(=O)c1ccc2nc(C3CCCCC3)c(Cc3ccccc3OC)n2c1	-	.	.	.	.	.	.
CC1CCN(CCCCOc2ccccc2-c2ccccc2)CC1	?	?	?	?	-	20µM	-
COc1cc(OC)cc(C(=O)Nc2nc(-c3ccccc3)c(-c3ccccc3)o2)c1	?	.	.	7.1µM	-	13µM	-
O=C(Cc1ccccc1[N+](=O)[O-])c1ccccc1	-	.	.	.	.	.	.
Cc1onc(-c2ccccc2)c1-c1nnc(-c2ccccc2C(F)(F)F)o1	-	-	-	?	?	25µM	-
COc1cc2ccccc2cc1C(=O)Nc1ccccc1N1CCCC1	-	-	-	?	-	14µM	-
Oc1ccc(Cl)cc1-c1cc(-c2ccco2)[nH]n1	-	-	-	-	-	.	.
COc1ccc2c(C)cc(SCc3c(C)noc3C)nc2c1	-	-	-	6.3µM	-	22µM	-
COc1cc(NC(=O)c2ccc(-c3ccc(F)c(F)c3)c3ccoc23)cc(OC)c1OC	-	-	-	.	-	.	.
COc1ccc(-c2nc(SCc3ccccc3)n(S(C)(=O)=O)n2)cc1	-	.	.	2.8µM	-	-	-
Cn1c(=O)c2nncnc2n(C)c1=O	-	-	-	-[0.335 µM]	-	.	.
O=C(NCc1ccccc1)c1ccc(CNS(=O)(=O)c2ccc(Br)cc2)cc1	-	-	-	.	-	.	.

Screening results (PubChem BioAssay)
